Several values for one entry are separate records, joined by “and”; a condition that tells them apart may be missing. Equal entries are not always repeated. The campaign covered roughly 5,500 compounds. About 2,000 (36%) were called active. About 18% were inconclusive and are not listed. No stated cut-off is given here; in the data, active means normalized growth mostly below about 0.91 (no sharp cut-off); inconclusive means no clear call, values can overlap the other calls; inactive means mostly above about 0.92. This is one part of the list.
Assay: chemical genetic growth profiling, strain panel (AID 1159580);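 further: tested at 20 µM; growth read once vehicle control cultures reached saturation at 30 °C; 1 = growth at the plate median or of vehicle wells; lower values mean less growth of the strain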
Settings: S. cerevisiae deletion strains, growth OD

Measured: normalized growth

CC[N+]1(C)CCCC(OC(=O)C(O)(c2ccccc2)c2ccccc2)C1 (stereo not given)
inactive: locus YAL013W, strain DEP1, hits give low values 1.01 | locus YAL021C, strain ccr4, hits give low values 1.01 | locus YAL026C, strain drs2, hits give low values 1.03 | locus YAL030W, strain snc1, hits give low values 1.02 | locus YBL061C, strain skt5, hits give low values 1.03 | locus YBR009C, strain hhf1, hits give low values 1.02 | locus YBR021W, strain FUR4, hits give low values 1.02 | locus YBR023C, strain chs3, hits give low values 1.02 | locus YBR171W, strain sec66, hits give low values 1.03 | locus YBR229C, strain ROT2, hits give low values 1.01 | locus YBR231C, strain swc5, hits give low values 1.03 | locus YBR279W, strain paf1, hits give low values 1.02 | locus YCL011C, strain gbp2, hits give low values 1.03 | locus YCL016C, strain dcc1, hits give low values 1.01 | locus YCL029C, strain bik1, hits give low values 1.02 | locus YCL061C, strain MRC1, hits give low values 1.02 | locus YCL069W, strain vba3, hits give low values 1.03 | locus YCR088W, strain abp1, hits give low values 1.02 | locus YDL005C, strain med2, hits give low values 1.03 | locus YDL035C, strain GPR1, hits give low values 1.02 | locus YDL040C, strain nat1, hits give low values 1.01 | locus YDL074C, strain BRE1, hits give low values 1 | locus YDL101C, strain DUN1, hits give low values 1.01 | locus YDL134C, strain PPH21, hits give low values 1.02 | locus YDL185W, strain tfp1, hits give low values 1.01 | locus YDL192W, strain arf1, hits give low values 1.02 | locus YDR001C, strain nth1, hits give low values 1.02 | locus YDR069C, strain doa4, hits give low values 1.03 | locus YDR101C, strain arx1, hits give low values 1.02 | locus YDR137W, strain rgp1, hits give low values 1.07 | locus YDR159W, strain sac3, hits give low values 1 | locus YDR162C, strain NBP2, hits give low values 1.01 | locus YDR195W, strain ref2 1.01 | locus YDR297W, strain sur2, hits give low values 1.02 | locus YDR318W, strain mcm21, hits give low values 1 | locus YDR334W, strain swr1, hits give low values 1.03 | locus YDR335W, strain msn5, hits give low values 1.03 | locus YDR388W, hits give low values 1.02 | locus YDR392W, strain spt3, hits give low values 0.931 | locus YDR502C, strain sam2, hits give low values 1.01 | locus YEL003W, strain gim4, hits give low values 1.02 | locus YEL037C, strain rad23, hits give low values 1.02 | locus YEL061C, strain CIN8 (second series), hits give low values 1.02 | locus YEL061C, strain CIN8, hits give low values 1.01 | locus YER015W, strain faa2, hits give low values 1.02 | locus YER016W, strain bim1, hits give low values 1.02 | locus YER110C, hits give low values 1.02 | locus YER111C, strain swi4, hits give low values 1.03 | locus YER155C, strain BEM2 (second series), hits give low values 1.01 | locus YER155C, strain BEM2, hits give low values 1 | locus YER167W, strain BCK2, hits give low values 1.01 | locus YFR010W, strain ubp6, hits give low values 1.03 | locus YGL078C, strain dbp3, hits give low values 1.02 | locus YGL086W, strain mad1, hits give low values 1 | locus YGL167C, strain pmr1, hits give low values 1.03 | locus YGL173C, strain kem1, hits give low values 1.04 | locus YGL227W, strain vid30, hits give low values 1.03 | locus YGL240W, strain doc1, hits give low values 1.03 | locus YGL248W, strain PDE1, hits give low values 1 | locus YGL253W, strain hxk2, hits give low values 1.03 | locus YGR078C, strain PAC10, hits give low values 1 | locus YGR135W, strain pre9, hits give low values 1.02 | locus YGR229C, strain SMI1, hits give low values 1.01 | locus YGR252W, strain gcn5, hits give low values 1 | locus YHR013C, strain ard1, hits give low values 1.04 | locus YHR027C, strain rpn1, hits give low values 1.02 | locus YHR030C, strain SLT2, hits give low values 1.01 and 1.02 | locus YHR079C, strain IRE1 (second series), hits give low values 1.01 | locus YHR079C, strain IRE1, hits give low values 1.03 | locus YHR094C, strain hxt1, hits give low values 1.01 | locus YHR129C, strain ARP1, hits give low values 0.999 | locus YHR142W, strain chs7, hits give low values 1.03 | locus YHR200W, strain rpn10, hits give low values 1.01 | locus YIL066C, strain RNR3, hits give low values 1.02 | locus YIL073C, strain SPO22, hits give low values 1.07 | locus YIL125W, strain kgd1, hits give low values 1 | locus YIR030C, strain dcg1, hits give low values 1.01 | locus YJL092W, strain hpr5, hits give low values 1.02 | locus YJL095W, strain BCK1 (second series), hits give low values 1.01 | locus YJL095W, strain BCK1, hits give low values 0.998 and 1.03 | locus YJL115W, strain asf1, hits give low values 1.03 | locus YJL129C, strain trk1, hits give low values 1.04 | locus YJL134W, strain LCB3, hits give low values 1 | locus YJL154C, strain vps35, hits give low values 1.02 | locus YJL164C, strain tpk1, hits give low values 1.01 | locus YJL166W, strain qcr8, hits give low values 1.03 | locus YJL168C, strain set2, hits give low values 1.01 | locus YJL187C, strain SWE1 (second series), hits give low values 1.01 | locus YJL187C, strain SWE1, hits give low values 1.02 | locus YJR043C, strain POL32, hits give low values 1.04

From PubChem BioAssay AID1159580 (chemical genetic matrix, 2015)
